These results are taken from PubChem BioAssay AID504389 (National Center for Advancing Translational Sciences (NCATS), 2011).

Inconclusive results are not listed. Unmarked numbers belong to inactive results. Calls of active or inactive are those of the source. Calls come from the whole dose curve; as a rule, active = well fitted curve in the direction sought with a large enough effect; inconclusive = small, poorly fitted or top-dose-only effect, or effect the other way, or another doubt; inactive = no such curve, though single readings can be large or run the other way.

This assay deals with Thyrotropin receptor (Homo sapiens) (UniProt P16473). The assay is described as follows: qHTS Assay for Antagonists of the Thyroid Stimulating Hormone Receptor: SAR for Probe. The settings on record: HEK293-TSHR, TSH-stimulated cAMP HTRF, 2 h; series mostly up to 57.5 µM; activity change, negative = inhibition: at the top concentration. The source says: TSH is an alpha/beta heterodimeric glycoprotein hormone secreted from the anterior pituitary gland which belongs to the glycoprotein hormone family. The actions of TSH are mediated by a seven-transmembrane receptor, which upon TSH binding couples preferentially to the G-alpha (s) protein (Gs), resulting in activation of adenylate cyclase and increase in cyclic adenosine 3', 5' monophosphate (cAMP). The TSH receptor (THSR) is mainly expressed in thyroid follicular cells and regulates their growth and function. This cell based assay was conducted on a TSHR transfected HEK 293 cell line, measuring cAMP stimulation using antibody-based Homogeneous Time Resolved Fluorescence (HTRF). Our goal is to identify small molecules that will inhibit (antagonize) the thyroid-stimulating hormone receptor (TSHR), a member of the 7 transmembrane-spanning receptor (7TMR) family of cell surface receptors. TSHR-mediated hyperthyroidism is important in thyroid pathology. The development of small molecule antagonists of TSHR may lead to therapeutic approaches for TSHR-mediated hyperthyroidism caused by constitutively activating mutations or stimulating auto-antibodies associated with Graves' disease. Graves' disease is the leading cause of hyperthyroidism and is caused by autoantibodies that stimulate TSHR (TsAbs) causing thyroid growth and unregulated overproduction of thyroid hormones and existing treatments have liabilities (agranulocytosis). In addition, TSHRs are known to be expressed in multiple extrathyroidal tissues including bone, brain, kidney, testis, fat and cells of the immune system but the role of the TSHR in these tissues is not clear. Therefore, TSHR antagonists/inverse agonists could be used as probes of extrathyroidal TSHR function. Finally, TSHR inverse agonists, which are a subclass of antagonists that inhibit agonist-independent (or basal or constitutive) TSHR signaling, could be used to inhibit TSH-independent signaling in patients with recurrent or metastatic thyroid cancer who are receiving thyroid hormone to suppress TSH. The present assay presents confirmation data for analogues of series of interest in the primary screening assay.
Thyrotropin receptor (Homo sapiens), sequence (P16473 whole entry, looked up): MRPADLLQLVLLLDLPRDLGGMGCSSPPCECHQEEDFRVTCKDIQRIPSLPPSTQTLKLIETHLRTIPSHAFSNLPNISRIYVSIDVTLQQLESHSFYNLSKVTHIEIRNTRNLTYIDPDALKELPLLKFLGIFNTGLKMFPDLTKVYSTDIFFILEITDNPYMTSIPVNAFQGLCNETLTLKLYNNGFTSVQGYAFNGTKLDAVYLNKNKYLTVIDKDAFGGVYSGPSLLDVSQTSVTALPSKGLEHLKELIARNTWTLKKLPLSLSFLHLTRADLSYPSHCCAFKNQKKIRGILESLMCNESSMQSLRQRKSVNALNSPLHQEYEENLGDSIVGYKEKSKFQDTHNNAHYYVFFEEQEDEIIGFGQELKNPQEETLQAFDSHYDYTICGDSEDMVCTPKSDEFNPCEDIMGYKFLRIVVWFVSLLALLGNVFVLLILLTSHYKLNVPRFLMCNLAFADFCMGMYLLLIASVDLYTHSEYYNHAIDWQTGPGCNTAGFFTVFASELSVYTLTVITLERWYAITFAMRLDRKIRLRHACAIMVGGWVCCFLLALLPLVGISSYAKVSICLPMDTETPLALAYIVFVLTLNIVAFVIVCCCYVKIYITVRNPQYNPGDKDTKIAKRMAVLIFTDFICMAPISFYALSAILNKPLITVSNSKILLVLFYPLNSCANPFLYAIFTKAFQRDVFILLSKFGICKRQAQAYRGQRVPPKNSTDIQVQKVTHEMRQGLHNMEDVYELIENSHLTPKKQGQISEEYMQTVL
An anti cAMP antibody contains a fluorescent cryptate tag (excitation 337 nm; emission 620 nm) and the acceptor is cAMP-d2 (excitation 620 nm; emission 665 nm). When antibody and cAMP-d2 interact and are excited by a 337 nm light, a FRET occurs resulting in emission at 665 nm. The assay is competition between cAMP-d2 and cAMP (from the cell lysate). The homogeneous protocol allows for one step dispense after stimulation that is automation friendly. Step, Parameter, Value, Description 1, Cells, 3 uL, 2000 TSHR freshly harvested cells/well 1536 TC treated White solid bottom plate (Cells resuspended in 10 mM HEPES buffered HBSS and 70 uM RO 20-1724) 2, Compound, 23 nL, Libraries and controls 3, Compound, 1 uL, EC80 TSH (4 nM final) 4, Time, 2 hours, 37C 5, Reagent, 2 uL, cAMP antibody diluted 1:20 in lysis buffer 6, Time, 30 minutes, Room temperature 7, Detector, HTRF settings, Viewlux
For orientation: Quantitative high-throughput screening tests each substance at several concentrations.
As for `COc1ccc(C2Nc3ccccc3C(=O)N2Cc2cccs2)cc1COc1c(C)cccc1C` (stereo not given), the “activity change, negative = inhibition” value was -18.8%.

Consider `COc1ccc(C2Nc3ccccc3C(=O)N2Cc2ccccc2)cc1COc1c(C)cc(NC(C)=O)cc1C` (stereo not given), for which the “activity change, negative = inhibition” value was -2.91%.

As for `COc1ccc(C2Nc3ccccc3C(=O)N2Cc2ccccc2)cc1COc1ccccc1OC` (stereo not given), the “activity change, negative = inhibition” value is -0.288%.

Turning to `COc1ccc(C2Nc3ccccc3C(=O)N2Cc2ccco2)cc1COc1ccccc1C` (stereo not given), the “activity change, negative = inhibition” value was -6.42%.

`COc1ccc(C2Nc3ccccc3C(=O)N2Cc2cccnc2)cc1COc1c(C)cccc1C` (stereo not given): the Potency was 36.6 µM (active).

As for `COc1ccc(C2Nc3ccccc3C(=O)N2Cc2ccco2)cc1COc1ccccc1` (stereo not given), the “activity change, negative = inhibition” value is -5.86%.

In the case of `COc1ccc(C2Nc3ccccc3C(=O)N2Cc2ccco2)cc1COc1c(C(C)C)cccc1C(C)C` (stereo not given), the “activity change, negative = inhibition” value is -9.22%.

In the case of `COc1ccc(C2Nc3cccc(O)c3C(=O)N2Cc2ccco2)cc1COc1c(C)cc(NC(C)=O)cc1C` (stereo not given), the “activity change, negative = inhibition” value is -5.28%.

Turning to `COc1ccc(C2Nc3ccccc3C(=O)N2CCCN(C)C)cc1COc1c(C)cc(NC(C)=O)cc1C` (stereo not given), the “activity change, negative = inhibition” value was -1.88%.

For `COCCN1C(=O)c2ccccc2NC1c1ccc(OC)c(COc2c(C)cc(NC(C)=O)cc2C)c1` (stereo not given), the Potency is 46.1 µM (active).

For `COc1ccc(C2Nc3ccccc3C(=O)N2Cc2ccc(C(F)(F)F)o2)cc1COc1c(C)cccc1C` (stereo not given), the “activity change, negative = inhibition” value is -13%.

For the molecule `COc1ccc(C2Nc3ccccc3C(=O)N2Cc2ccccn2)cc1COc1c(C)cccc1C` (stereo not given), the “activity change, negative = inhibition” value was -8.52%.

On to `COc1ccc(C2Nc3ccccc3C(=O)N2CCO)cc1COc1ccc(NC(C)=O)cc1` (stereo not given), for which the “activity change, negative = inhibition” value was 6.37%.

On to `COc1ccc(C2Nc3ccccc3C(=O)N2Cc2ccco2)cc1COc1ccc([N+](=O)[O-])cc1` (stereo not given), for which the “activity change, negative = inhibition” value was 1.43%.

Consider `COc1ccc(C2Nc3ccccc3C(=O)N2Cc2ccccc2OC)cc1COc1c(C)cc(NC(C)=O)cc1C` (stereo not given), for which the “activity change, negative = inhibition” value was -7.63%.

For `COc1ccc(C(=O)O)cc1COc1ccc(NC(C)=O)cc1`, the “activity change, negative = inhibition” value is 1.98%.

Consider `COc1ccc(CN2C(=O)c3ccccc3NC2c2ccc(OC)c(COc3c(C)cc(NC(C)=O)cc3C)c2)cc1` (stereo not given), for which the “activity change, negative = inhibition” value was -1.26%.

Consider `COc1ccc(C2Nc3ccccc3C(=O)N2Cc2ccncc2)cc1COc1c(C)cc(NC(C)=O)cc1C` (stereo not given), for which the “activity change, negative = inhibition” value was -2.14%.

For `COc1cccc(CCN2C(=O)c3ccccc3NC2c2ccc(OC)c(COc3c(C)cc(NC(C)=O)cc3C)c2)c1` (stereo not given), the “activity change, negative = inhibition” value is -3.34%.

`COc1ccc(C2Nc3ccccc3C(=O)N2Cc2ccccc2)cc1COc1c(C)cccc1C` (stereo not given): the “activity change, negative = inhibition” value was -8.19%.

Turning to `COc1ccc(C2Nc3ccccc3C(=O)N2CCCN(C)C)cc1COc1ccc(NC(C)=O)cc1` (stereo not given), the “activity change, negative = inhibition” value was 1.85%.

Turning to `COc1ccc(C2Nc3ccccc3C(=O)N2Cc2ccccc2)cc1COc1ccc(Cl)cc1` (stereo not given), the “activity change, negative = inhibition” value is 0.804%.

As to `COc1ccc(C2Nc3ccccc3C(=O)N2Cc2ccccc2)cc1COc1cccc(C)c1` (stereo not given), the “activity change, negative = inhibition” value is 0.0298%.

Regarding `COc1ccc(-c2nc3ccccc3c(=O)n2Cc2ccco2)cc1COc1c(C)cccc1C`, the “activity change, negative = inhibition” value was -1.63%.

As to `COc1ccc(O)c(C2Nc3ccccc3C(=O)N2Cc2ccccc2)c1` (stereo not given), the “activity change, negative = inhibition” value is 2.33%.

`COc1ccc(C2Nc3cccc(OC)c3C(=O)N2Cc2ccco2)cc1COc1c(C)cc(NC(C)=O)cc1C` (stereo not given): the “activity change, negative = inhibition” value is -4.71%.

Take `COc1ccc(C2Nc3ccccc3C(=O)N2Cc2cccc(OC)c2OC)cc1COc1c(C)cc(NC(C)=O)cc1C` (stereo not given): the “activity change, negative = inhibition” value was -4.15%.

Take `COc1ccc(CN(Cc2ccccc2)C(=O)CN2CCN(C)CC2)cc1COc1ccc(NC(C)=O)cc1`: the “activity change, negative = inhibition” value was 2.86%.

In the case of `COc1ccc(CN(Cc2ccccc2)S(=O)(=O)c2ccccc2)cc1COc1ccc(NC(C)=O)cc1`, the “activity change, negative = inhibition” value was 1.9%.

In the case of `COc1ccc(C2Nc3ccccc3C(=O)N2Cc2cccs2)cc1COc1c(C)cc(NC(C)=O)cc1C` (stereo not given), the “activity change, negative = inhibition” value is -13.2%.

For the molecule `COc1ccc(C2Nc3ccccc3C(=O)N2Cc2ccccc2)cc1COc1ccc(NC(=O)c2ccccc2)cc1` (stereo not given), the “activity change, negative = inhibition” value is 1.27%.

Take `COc1ccc(C2Nc3ccccc3C(=O)N2Cc2ccco2)cc1` (stereo not given): the “activity change, negative = inhibition” value was 1.84%.

`COc1ccc(CN(Cc2ccccc2)C(=O)c2ccc(NC(C)=O)cc2)cc1COc1ccc(NC(C)=O)cc1`: the “activity change, negative = inhibition” value was 6.21%.

`COc1ccc(C2Nc3ccccc3C(=O)N2CCO)cc1COc1c(C)cc(NC(C)=O)cc1C` (stereo not given): the “activity change, negative = inhibition” value was -4.88%.

Turning to `COc1cccc(CN2C(=O)c3ccccc3NC2c2ccc(OC)c(COc3c(C)cc(NC(C)=O)cc3C)c2)c1` (stereo not given), the “activity change, negative = inhibition” value was -4.12%.

Turning to `O=C1c2ccccc2NC(c2ccccc2O)N1Cc1ccccc1` (stereo not given), the “activity change, negative = inhibition” value was 2.98%.

In the case of `COc1ccc(C2NC(=O)c3ccccc3N2)cc1COc1c(C)cc(NC(C)=O)cc1C` (stereo not given), the “activity change, negative = inhibition” value is -2.55%.

`COc1ccc(OCc2cc(C3Nc4ccccc4C(=O)N3Cc3ccccc3)ccc2OC)cc1` (stereo not given): the “activity change, negative = inhibition” value was 0.228%.

Turning to `COc1ccc(O)c(-c2nc3ccccc3c(=O)n2Cc2ccccc2)c1`, the “activity change, negative = inhibition” value is 2.81%.

Take `COc1cc(C2Nc3ccccc3C(=O)N2Cc2ccccc2)ccc1OCc1ccc(NC(C)=O)cc1` (stereo not given): the “activity change, negative = inhibition” value was 0.705%.
